This note sets out measurements from the supplement of paper PMC6555819.

In the test the test system is RARa:RXR (NR concentration 270 nM, RXRa partner concentration 90 nM). As to the kind of experiment: PBM binding z-score (relative to random genomic background probes); higher = stronger binding; sequences stand for … in GC…GCGATTGACAGCGTAGAATGAAGG
Summed up:
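Custom Agilent 4×180K protein-binding microarrays carried double-stranded probes. Their 34-nt variable regions held direct-repeat seeds, single-nucleotide variants, half-site ablations and random human genomic background sequences. Arrays were incubated 1 h with ligand-free nuclear receptor dimers in PBS pH 7.4, 2% milk, 0.02% Triton X-100, 1 mM DTT, 0.2 mg/mL BSA and 0.4 mg/ml salmon testes DNA. Antibodies against each partner (one per run) detected binding, and scanned fluorescence was regression-normalized. Binding z-scores use random background probes as reference.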
In turn, CCTACTGGGCCAACGTCATTGATCAGTCAAAGCA came in with a PBM binding z-score of 0.0251. The figure for CCGACTCGGGCAGAAAGGTTACCATACCATCCGG is 1.33; for CCTTCTGGGCCACGAAAGGTCATTGATTCAGTGA it is 5.44; for ACTAGCAGGCCGAGGGTCACTCAAGATTAGTCCG it is 2.32. CCTATTAGTTGACCATAAGGGCAACCGAAGCTCG showed a PBM binding z-score of 1.37. Sequence ACTATTAGTTGACTTACGGCAACCGATACGACGC came in with a PBM binding z-score of 0.256. The same measure for CCGGCTAGGTCAATGGTCAGCTAAAGCAGCTCGC: 1.75.

Take TCTAGCAGGCCAGAGGGTCGCTCAAGAGGTACGG: the PBM binding z-score is -0.208. The same measure for ACTTCCGGGTCAACGAGGTTATAGCACGCGTATA: 4.87; for CCGACTGAGGCATAAGGTTACCATAAGCCAGCCC: 1.03. GGAACGAGGGCAAGTTGACAGCAGAGTTTGATGG: the PBM binding z-score was found to be 0.4.

In the case of CCAGACTGGTGAGAAGGTAACTCAGCCTCGATTA, the PBM binding z-score is -0.228.

Regarding CGTCCAAGGTCAGAGAGGTCAGTGGATGCCGAGT, the PBM binding z-score stood at 5.33. The figure for TCGGACAGGTGAAGGTAACTCAGGTACGCAGTCG is 0.44; for GCTATTAGTTGAAAGGGCAACCGAATGATTCTCG it is 1.38. The figure for ACAGACAGGTGATGAAGGTGACTCAGGCTATCAT is 0.48; for ACTATTAGTTGAGACGATGGCAACCGATAGGTTG it is -0.204.

As for ACACCAAGGTGATCGTGAGGTCGTTGATACTAAC, the PBM binding z-score came out at 2.18. The figure for TGAATGAGGTTATAAAATCAGGGAACGTTGCAAA is 0.96; for TATACAGGGTCAAAAGCCAGAGTACGAATGTCGA it is 4.49. In turn, ACTTACGGGTCACCGAGGTTATAGCACGCGTATA returned a PBM binding z-score of 6.06. On to TCTGGTAGGTCAGTTGGTCAGCTAACGAGCTGCC, for which the PBM binding z-score turned out to be 0.778. Sequence AATACAGCGTCATCGTAGGCCAGAGTACGCACAG showed a PBM binding z-score of -0.0509. Sequence CGTCAAAGTTCAACTCAGGTAACGTAAAGCACGC came in with a PBM binding z-score of 4.37.

The sequence ATATGTAGGTTAAGGGTGATTCAGGTTGGTTCGC showed a PBM binding z-score of 1.72. CCAGACAGGTGAAAGATAACTCAGTCTGGTACGC: the PBM binding z-score stood at 0.381. The sequence TCTAGTTGATCAAAGGTCACACACTCGAAATGCG returned a PBM binding z-score of 6.33.

The sequence TCTCGGAGGACAGGAAGGTCAGAGCTTTCCAGAG yielded a PBM binding z-score of 1.42. The same measure for CTCTAAAGGTCGGTTGAGGTGAGTATACGGATAA: 2.31; for CGTCCAAGGTCAGAGAGGTTAGTGAATGCCGAGT: 3.47. CCGACTGCGGCAAGGTTACCATAACGCACAGCCA showed a PBM binding z-score of 0.946.

Take CCTAGCAGGACAATCTGGGTCACTCAAGGCTTGA: the PBM binding z-score was found to be 1.67. The same measure for AGGCAAAGTTCACTAGGTAACGTAAGATTCAGCT: 2.94. CTCGAAAGGACGGTTGAGGTGAGTATACGGATAA returned a PBM binding z-score of 0.512. Take CGAACGAGGGCATGAGTCGATAGCAAATGCCGAT: the PBM binding z-score came out at 0.1.

In the case of CCTACTTGGCCAAAAAGGTCATTGATGCCGATAA, the PBM binding z-score is 5.78. The figure for CCTACTGGGCCATCAGGTCATTAATATCAACGTT is 1.51; for TCTAGTTGGTCAGGGAGGTCACACACGACGGGTA it is 4.2; for GCTAGCAGGCCAATTGGGTCACTCAATGACGGGC it is 0.585.
